VDR inh: blocks the human vitamin D receptor | P11473 | 400,000 compounds, 0.93% hits | Potency, µM, usual class: inhibitors | AID 504847 | VDR-SRC2-3 peptide fluorescence polarization, 2 h
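VDR–SRC2-3 interaction, FP format. Cmpds 23 nl via pintool, brief spin, 2 h ambient incubation.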
G9a block: blocks human histone lysine methyltransferase G9a; 350,000 compounds, 8.8% hits; G9a H3K9 monomethylation, AlphaScreen, 2 h; Potency, µM (top dose mostly 102 µM), actives largely listed as inhibitors; Q96KQ7; AID 504332; note: nearly all actives have a fitted effect of over 75% in size
Target sequence (Q96KQ7 913-1193 limits assumed): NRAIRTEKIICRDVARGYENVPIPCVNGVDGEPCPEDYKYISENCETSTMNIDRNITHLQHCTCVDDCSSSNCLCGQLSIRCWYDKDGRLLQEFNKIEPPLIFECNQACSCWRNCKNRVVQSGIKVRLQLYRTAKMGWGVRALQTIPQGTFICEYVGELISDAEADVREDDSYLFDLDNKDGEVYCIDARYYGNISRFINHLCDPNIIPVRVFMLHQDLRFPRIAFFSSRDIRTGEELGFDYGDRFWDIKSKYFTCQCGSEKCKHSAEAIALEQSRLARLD
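Signal arises when biotinylated H3K9 peptide, once monomethylated, bridges streptavidin donor and antibody-captured acceptor beads. Enzyme at 20 nM was preincubated 15 min with test compounds; peptide 500 nM and SAM 20 uM then reacted for 2 h.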
PLK1 PBD block: inhibitors of human PLK1 polo-box domain binding; P53350; Plk1 PBD binding of FITC phosphopeptide, fluorescence polarization; Potency, µM, actives largely listed as inhibitors; 360,000 compounds, 2.8% hits; AID 720504; note: series mostly up to about 57 µM; nearly all actives have a fitted effect of over 65% in size
CCT modulator: changes cytosolic chaperonin activity; purified chaperonin ATPase assay, HTRF ADP detection, 30 min; activity change, % (no concentration beside the values), hits read low; 360,000 compounds, 0.3% hits; in the data active = activity change below about -30%
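We incubate TRiC, 40 or 20 nM final, with library compounds at 76 uM and 10 uM ATP for 30 min at 37 °C. ADP formed is detected with Transcreener HTRF reagents after 30 min at room temperature.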
Sfp inh: inhibitors of Bacillus subtilis Sfp phosphopantetheinyl transferase; Q9F4F7; 310,000 compounds, 3.5% hits; Biochemical Sfp PPTase activity, qHTS; Potency, µM, hits mostly inhibitors;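 note: the enzyme is Sfp with the accession as filed and its product quenches rhodamine fluorescence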
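Sfp 15 nM + cpd, 15 min RT; start w/ rhodamine-CoA 5 uM, BHQ-2-YbbR 12.5 uM (final); 50 mM Hepes pH 7.6, 10 mM MgCl2, 0.01% NP-40, 0.01% BSA; read 525/598 nm at 0 and 30 min.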
MmCpn inh: blocks the Methanococcus maripaludis chaperonin Mm-Cpn | purified Mm-Cpn ATPase, ADP Transcreener TR-FRET | Potency, µM (highest dose often 76.9 µM), usual class: inhibitors | 330,000 compounds, 0.031% hits | AID 504842; note: nearly all actives have a fitted effect of over 80% in size
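Reaction buffer contained 30 mM Tris pH 7.4, 100 mM KCl, 5 mM MgCl2 and 1 mM DTT. Mm-CPN (25 nM final) hydrolysed 10 uM ATP over 30 min at 37°C; ADP was read by HTRF.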
Sfp PPTase conf: Sfp phosphopantetheinyl transferase inhibition, confirmation | shares compounds with Sfp inh | Sfp PPTase enzymatic assay, qHTS titration | Potency, µM (top dose mostly 114 µM), hits mostly inhibitors | 380 compounds, 79% hits | AID 2701
Target sequence (Q9F4F7 whole entry, looked up): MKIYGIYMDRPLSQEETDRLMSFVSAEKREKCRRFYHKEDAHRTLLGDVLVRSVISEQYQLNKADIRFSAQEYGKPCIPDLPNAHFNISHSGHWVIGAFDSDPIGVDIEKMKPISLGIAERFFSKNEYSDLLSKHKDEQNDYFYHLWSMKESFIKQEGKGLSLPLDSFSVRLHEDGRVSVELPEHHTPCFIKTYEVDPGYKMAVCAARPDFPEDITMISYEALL
Sfp gel assay: Blocks Sfp PPTase activity, gel read-out; shares compounds with Sfp inh; purified Sfp, gel-based phosphopantetheinylation read-out; Potency, µM, actives largely listed as inhibitors; 210 compounds, 20% hits;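 active = potency below 100 µM; inconclusive = dose-dependent response but potency above 100 µM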;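 note: potency is an IC50 for inhibitors of Sfp transfer activity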
VDR confirm: inhibits human vitamin D receptor, primary hit validation; AID 602199; shares compounds with VDR inh; VDR-coactivator inhibition assay, qHTS confirmation; Potency, µM, most hits filed as inhibitors; 840 compounds, 89% hits
VDR FP fluor: blocks human VDR-coactivator binding in fluorescein assay. AID 602200. 840 compounds, 48% hits. shares compounds with VDR inh. VDR-coactivator binding, fluorescein fluorescence polarization. Potency, µM (top dose mostly 57.1 µM), usual class: inhibitors
VDR bla: VDR (human) inhibition, cell-based beta-lactamase validation; shares compounds with VDR inh; 840 compounds, 23% hits; VDR beta-lactamase reporter cells, FRET ratio; cells co-treated with VDR agonist LG190178; Potency, µM (doses to about 46.1 µM), usual class: inhibitors
VDR cytotox: cytotoxic in counter-screen for VDR inhibitors; shares compounds with VDR inh; Potency, µM (highest dose often 48.3 µM), actives largely listed as cytotoxic; cytotoxicity counter-screen, cell viability, qHTS; 840 compounds, 18% hits; note: nearly all actives have a fitted effect of over 75% in size
Hits are given with their value; n = inactive; u = inconclusive; x = no result given; [ ] = remark or other dose. In the library only some 10% were active in any assay of this set; here they are far more common. Unless noted, calls come from the whole dose curve; as a rule, active = well fitted curve in the direction sought with a large enough effect; inconclusive = small, poorly fitted or top-dose-only effect, or another doubt; inactive = no such curve, though single readings can be large; an effect the other way counts as inactive or inconclusive.

SMILES	VDR inh	G9a block	PLK1 PBD block	CCT modulator	Sfp inh	MmCpn inh	Sfp PPTase conf	Sfp gel assay	others
CCc1ccc2[nH]c(=O)c(CN(CCN(C)C)C(=S)NCc3ccco3)cc2c1	n	x	n	n	n	n	x	x
CCOC(=O)c1c(C)[nH]c(C)c1S(=O)(=O)N(C)CC(=O)NCc1ccc(Cl)cc1	n	n	x	x	x	x	x	x
CCC(C)(C)n1nnnc1C(c1ccc(O)c(OC)c1)N1CCc2ccccc2C1 (stereo not given)	u	u	27µM	n	3.5µM	n	5.9µM	x	VDR confirm=11;VDR FP fluor=28µM;VDR bla=n;VDR cytotox=n
CC(C)c1ccc(/C=N/NC(=O)C2CCCC2)cc1	n	x	n	n	n	n	x	x
COc1cc(CNC(=O)c2ccc3c(c2)c(C)c(C)n3Cc2cccc(C)c2)cc(OC)c1OC	n	n	x	x	x	x	x	x
CO[C@H]1COC(=O)[C@H]2CCCN2C(=O)[C@@H](C)COC(=O)C/C=C\[C@@H]1C	x	x	x	x	n	x	x	x
COc1ccc(-c2csc(NC(=O)c3ccccc3C(=O)O)n2)cc1	n	u	n	n	n	n	x	x
O=C(CSC1=Nc2ccccc2C2=NC(Cc3ccccc3)C(=O)N12)Nc1ccccc1C(F)(F)F (stereo not given)	n	n	x	x	x	x	x	x
CCCCNC(=O)C1CCC(Cn2c(=O)c3sccc3n(CC(=O)N3CCCC3)c2=O)CC1 (stereo not given)	n	n	x	x	x	x	x	x
Cc1c(C(=O)N(C)Cc2ccccc2)oc2ccc(S(=O)(=O)N3CCCC3)cc12	n	n	n	n	n	n	x	x
O=C(Nc1cc(S(=O)(=O)N2CCOCC2)ccc1N1CCCC1)c1ccc(Cl)cc1	u	1.8µM	7.5µM	n	x	n	x	x	VDR confirm=13;VDR FP fluor=7.9µM;VDR bla=n;VDR cytotox=u
CC(=O)N1CCN(c2ccc(NCc3ccc4c(c3)OCO4)cc2)CC1	u	u	n	n	16µM	n	21µM	n
O=C1CSC(=Nc2ccc(Cl)cc2)N1Cc1ccco1	n	n	n	n	u	n	x	x
CC1=NNC(=O)/C1=C\c1cn(-c2ccccc2)nc1-c1ccccc1	u	u	6µM	n	3.5µM	n	42µM	19µM	VDR confirm=3.2;VDR FP fluor=3.2µM;VDR bla=23µM;VDR cytotox=19µM
COc1ccc(N2C(=O)C(Cl)=C(Oc3cccc(OC)c3)C2=O)cc1	28µM	6.3µM	1.9µM	n	8.9µM	n	x	x	VDR confirm=3.2;VDR FP fluor=2.8µM;VDR bla=5.8µM;VDR cytotox=12µM
N#Cc1ccccc1NC(=O)C(=O)NCC(c1ccc2c(c1)OCO2)N1CCOCC1 (stereo not given)	n	n	x	x	x	x	x	x
O=C(CSc1nc2ccc(S(=O)(=O)N3CCOCC3)cc2[nH]1)N1CCOCC1	22µM	1.8µM	2.2µM	n	6.3µM	n	3.7µM	x	VDR confirm=3.8;VDR FP fluor=u;VDR bla=n;VDR cytotox=n
Cc1cc(Nc2cccc(Cl)c2)nc(NCc2ccccc2)n1	n	n	n	n	16µM	n	59µM	u
C=CC1=C(C(=O)O)N2C(=O)[C@@H](NC(=O)C(N=O)c3csc(N)n3)[C@H]2SC1 (stereo not given in full)	45µM	n	x	x	32µM	x	42µM	56µM
Cc1c(C(=O)OCC2CCCO2)[nH]c2c1C(=O)CC(c1ccco1)C2 (stereo not given)	n	18µM	u	n	16µM	n	37µM	n
